High-throughput results as filed in PubChem BioAssay.
The full list was thinned out, with hits kept by preference.
LmPK inh: LmPK (Leishmania mexicana) enzyme inhibition. Q27686. purified LmPK, Kinase-Glo ATP luminescence, 1 h. Potency, µM (highest dose often 57.5 µM), for inactives: at the highest dose activity change, negative = inhibition, most hits filed as inhibitors. 290,000 tested, 0.37% active. AID 1721; further: potency means the concentration at half of the fitted maximal effect; on the % scale 0 is the no-effect control and ±100 the full control effect
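Screened at intermediate enzyme activity to detect both inhibitors and activators: LmPK at 0.1 nM, with a 0.5 nM enzyme column as activation reference. PEP 0.5 mM, ADP 0.1 mM; ATP detected by luminescence after 1 h.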
Tb PYK inh: blocks Trypanosoma brucei pyruvate kinase; 410,000 tested, 0.12% active; AID 624173; Q57TT1; TbPYK enzyme, Kinase-Glo Plus ATP luminescence, 45 min; Potency, µM (top dose mostly 76.8 µM), for inactives: at the top dose activity, negative = inhibition, actives largely listed as inhibitors; further: potency means the concentration at half of the fitted maximal effect; on the % scale 0 is the no-effect control and ±100 the full control effect; nearly all actives have a fitted effect of over 50% in size
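Assay buffer: 50 mM TEA pH 7.2, 100 mM KCl, 10 mM MgCl2, 0.05% BSA, 0.01% Tween-20. Pyruvate kinase from T. brucei plus substrate met compound, then ADP (130 uM final). Luminescence was read post 45 min RT.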
Sm TGR block: inhibitors of Schistosoma mansoni thioredoxin glutathione reductase; 360,000 tested, 3% active; Potency, µM (highest dose often 114 µM), without a hit: at the top dose activity change, negative = inhibition, actives largely listed as inhibitors; purified TGR, DTNB reduction, TNB absorbance 405 nm; Q962Y6; AID 485364; further: potency means the concentration at half of the fitted maximal effect; on the % scale 0 is the no-effect control and ±100 the full control effect; nearly all actives have a fitted effect of over 60% in size
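TGR 20 nM + NADPH 100 uM (dispensed conc.), cpd preinc 15 min RT; start with NADPH (500 uM addition) then DTNB (15 mM addition). Kinetic TNB absorbance, 405 nm filter. Four-parameter Hill fit across titration.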
Shiga inhibitor: Shiga toxin inhibition | Vero cells, Shiga toxin protein synthesis inhibition reporter | inhibition, % at 38.7 µM | 290,000 tested, 9.2% active | AID 2315; in the data active means inhibition mostly above about 28%, no sharp cut-off; inactive means mostly below about 43%; further: 0% is about no effect
Giardia FBPA inh: inhibitors of Giardia lamblia fructose-1,6-bisphosphate aldolase; AID 2451; Potency, µM (series often up to 59.6 µM), without a hit: at the highest dose activity, negative = inhibition, usual class: inhibitors; A8B2U2; purified Giardia FBPA; 290,000 tested, 0.71% active; further: potency means the concentration at half of the fitted maximal effect; on the % scale 0 is the no-effect control and ±100 the full control effect; nearly all actives have a fitted effect of over 55% in size
Target sequence (A8B2U2 whole entry, looked up): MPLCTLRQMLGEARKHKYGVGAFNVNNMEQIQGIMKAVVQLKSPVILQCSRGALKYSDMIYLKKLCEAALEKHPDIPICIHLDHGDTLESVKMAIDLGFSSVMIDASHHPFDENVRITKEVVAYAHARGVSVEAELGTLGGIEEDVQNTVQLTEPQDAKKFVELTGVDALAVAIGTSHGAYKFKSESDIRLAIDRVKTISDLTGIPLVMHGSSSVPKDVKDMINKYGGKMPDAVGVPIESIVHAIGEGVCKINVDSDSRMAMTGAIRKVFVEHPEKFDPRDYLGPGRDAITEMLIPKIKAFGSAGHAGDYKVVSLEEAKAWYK
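40 nM FBPA preincubated 10 min at RT with compound (up to 57.5 uM final), then substrate plus GAPDH/TPI/NAD/arsenate coupling and diaphorase/resazurin added. Fluorescence read after 20 min at RT, 525/598 nm.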
CHX counter-1: affects cycloheximide protein synthesis inhibition readout, counter-screen | cell reporter, cycloheximide protein synthesis inhibition counterscreen | max response, % | 300,000 tested, 12% active; in the data active means max response mostly above about 13%, no sharp cut-off; inactive means mostly below about 14%; further: read at 38.3 µM for the half of the compounds with a filed dose; 0% is about no effect
CHX counter-2: protein synthesis counter-screen activity for Shiga toxin hits; shares compounds with Shiga inhibitor; Cycloheximide counterscreen, protein synthesis reporter, Shiga toxin assay; Potency, µM (series often up to 38.3 µM), inactives show top-dose activity (activation), hits mostly activators; 510 tested, 3% active; calls by dose curve; further: potency means the concentration at half of the fitted maximal effect; 0% is about no effect
Starred values were filed as active, the others as inactive. Unless noted, the call rests on the fitted dose curve; in most records, active means well fitted curve in the direction sought with a large enough effect; inconclusive means small, poorly fitted or top-dose-only effect, or another doubt; inactive means no such curve, though single readings can be large; an effect the other way counts as inactive or inconclusive.

For O=C(Nc1ccccc1)c1ccc[nH]1 the results were LmPK inh -8%, Tb PYK inh -15%, Sm TGR block -6%, Shiga inhibitor 40*, Giardia FBPA inh 2%, CHX counter-1 -2 and CHX counter-2 4%.
Screening Cc1nn(-c2ccc(Cl)cc2)c(N)c1C(O)(CSc1nccn1C)C(F)(F)F (stereo not drawn) returned LmPK inh -1%, Tb PYK inh -10%, Sm TGR block 1%, Shiga inhibitor 69*, Giardia FBPA inh 1%, CHX counter-1 13 and CHX counter-2 0%.
O=C(COCc1cc(-c2ccc3c(c2)OCO3)on1)N1CCN(c2ccccc2)CC1 was read as LmPK inh -4%, Tb PYK inh -1%, Sm TGR block 1%, Shiga inhibitor 40*, CHX counter-1 7 and CHX counter-2 1%.
For COc1ccccc1N(CCC#N)C(=O)CSc1nc(-c2ccccc2)cn1N the results were LmPK inh 4%, Tb PYK inh 1%, Sm TGR block 5%, Shiga inhibitor 75*, Giardia FBPA inh 1%, CHX counter-1 -2 and CHX counter-2 0%.
`O=C(Nc1nc(N2C(=O)c3ccccc3C2=O)n(-c2ccccc2)n1)c1ccccc1` gave LmPK inh 2%, Tb PYK inh 1%, Sm TGR block -7%, Shiga inhibitor 35*, Giardia FBPA inh -1%, CHX counter-1 11 and CHX counter-2 -2%.
Screening COc1ccc(CNCC(=O)Nc2sccc2C#N)cc1 returned LmPK inh -4%, Tb PYK inh 4%, Shiga inhibitor 52*, Giardia FBPA inh inconclusive, CHX counter-1 13 and CHX counter-2 2%.
Screening COc1ccc(N2CCN(c3ccc(-c4nc(-c5ccccc5C)no4)cc3[N+](=O)[O-])CC2)cc1 returned Tb PYK inh 2% and Sm TGR block -4%.
Cc1ccccc1OCC(=O)Nc1ccncc1 was read as LmPK inh -1%, Tb PYK inh 2%, Sm TGR block -31%, Shiga inhibitor 40, Giardia FBPA inh 14% and CHX counter-1 2.
Screening COc1c(Cl)cc(Cl)cc1C(=O)Nc1ccc(CN2CCOCC2)cc1 returned LmPK inh -3%, Tb PYK inh 3%, Sm TGR block -6%, Shiga inhibitor -1, Giardia FBPA inh 9% and CHX counter-1 3.
Screening O=C(CC(c1ccccc1)c1cc(Cl)ccc1O)N1CCCC1 (stereo not drawn) returned LmPK inh 2%, Tb PYK inh 0%, Sm TGR block -11%, Shiga inhibitor 57*, Giardia FBPA inh 8%, CHX counter-1 5 and CHX counter-2 -2%.
Screening COc1ccc(OC(=O)N2CCOCC2)cc1 returned LmPK inh -1%, Tb PYK inh -9%, Sm TGR block 15%, Shiga inhibitor 1, Giardia FBPA inh 9% and CHX counter-1 2.
Screening COc1ccc(CC(=O)Nc2c(C(=O)Nc3ccc(F)cc3)oc3ccccc23)cc1OC returned Tb PYK inh 6% and Sm TGR block 2%.
For Cc1cc(N2CCCCCC2)nc(-c2ccccc2O)n1 the results were LmPK inh -5%, Tb PYK inh 3%, Sm TGR block 8%, Shiga inhibitor 59*, Giardia FBPA inh 5%, CHX counter-1 4 and CHX counter-2 2%.
Screening CCCn1c(C)cc(/C=C(\C#N)C(=O)OCC(=O)Nc2ccc(OC)c(Cl)c2)c1C returned LmPK inh 0%, Tb PYK inh 5%, Sm TGR block 3%, Shiga inhibitor 61*, Giardia FBPA inh -1%, CHX counter-1 12 and CHX counter-2 4%.
For O=C(Nc1ccc2c(c1)OCO2)C1Cc2c(-c3ccccc3Oc3ccccc3)ccnc2O1 (stereo not drawn) the results were Tb PYK inh -7%.
O=S(=O)(/C=C/c1cccc(Br)c1)N1CCOCC1 was read as LmPK inh 1%, Tb PYK inh -8%, Sm TGR block 1%, Shiga inhibitor -3, Giardia FBPA inh -7% and CHX counter-1 15.
For Cc1ccc(-n2c(C)c(C)c3c(N)ncnc32)cc1 the results were LmPK inh -2%, Tb PYK inh -19%, Sm TGR block 5%, Shiga inhibitor 34*, Giardia FBPA inh 6%, CHX counter-1 2 and CHX counter-2 2%.
`CCCc1cc(=O)oc2cc(C)cc(OCC(=O)NCc3ccccn3)c12` gave LmPK inh 5%, Tb PYK inh 6%, Sm TGR block 0%, Shiga inhibitor 122*, Giardia FBPA inh -7%, CHX counter-1 12 and CHX counter-2 -3%.
Screening COc1cc2c(N3CCN(C(=O)Nc4ccc(OC(C)C)cc4)CC3)ncnc2cc1OCCCN1CCCCC1 returned Tb PYK inh -1%.
For Cc1ccc(CSC2=Nc3ccccc3C3=NC(CCC(=O)N4CCN(c5ccccc5)CC4)C(=O)N23)cc1 (stereo not drawn) the results were Tb PYK inh 2% and Sm TGR block 4%.
`Cn1c(-[n+]2c(-c3ccccc3)cc(-c3ccccc3)cc2-c2ccccc2)nc2cc([N+](=O)[O-])ccc21` gave LmPK inh -1%, Tb PYK inh -8%, Sm TGR block 45µM*, Shiga inhibitor 42*, Giardia FBPA inh inconclusive, CHX counter-1 12 and CHX counter-2 -3%.
`Cc1ccc(-c2csc(NC(=O)c3ccc(C)o3)n2)cc1` gave LmPK inh 2%, Tb PYK inh -5%, Sm TGR block 2%, Shiga inhibitor 71*, Giardia FBPA inh -5%, CHX counter-1 9 and CHX counter-2 1%.
`COc1ccccc1CNC(=O)Cn1cc([N+](=O)[O-])ccc1=O` gave LmPK inh -5%, Tb PYK inh -7%, Sm TGR block -16%, Shiga inhibitor 50*, CHX counter-1 -3 and CHX counter-2 -2%.
O=C(CSc1nnc(-c2ccco2)n1Cc1ccco1)Nc1ccccc1 was read as LmPK inh -3%, Tb PYK inh -1%, Sm TGR block -11%, Shiga inhibitor -2, Giardia FBPA inh 4% and CHX counter-1 -2.
Screening FC(F)(F)c1ccccc1-c1ccc2ncnc(NCCN3CCOCC3)c2c1 returned Giardia FBPA inh 12%.
`Cc1ccc(CNC(=O)c2ccc(Cl)c(S(N)(=O)=O)c2)n1C` gave LmPK inh -5%, Tb PYK inh 3%, Sm TGR block inconclusive, Shiga inhibitor -4, Giardia FBPA inh -15% and CHX counter-1 -2.
